Source: article PMC7862700, “An all-to-all approach to the identification of sequence-specific readers for epigenetic DNA modifications on cytosine”

How the values were obtained:
Assay in all cases: DAPPL (digital affinity profiling via proximity ligation, sequencing); 10 mM Tris-HCl pH 7.5, 50 mM NaCl, 1 mM DTT, 4% glycerol, room temperature, 30 min; GST-TFs on glutathione beads, 16-mer random dsDNA library, 0.1% formaldehyde crosslink after washing; high values mean tight binding
FLI1 = molecular target: T1, FLI1 (Homo sapiens, UniProt Q01543 1-452); conditions: protein: recombinant; tags: N-terminal GST; dsDNA, one strand shown
T1 sequence: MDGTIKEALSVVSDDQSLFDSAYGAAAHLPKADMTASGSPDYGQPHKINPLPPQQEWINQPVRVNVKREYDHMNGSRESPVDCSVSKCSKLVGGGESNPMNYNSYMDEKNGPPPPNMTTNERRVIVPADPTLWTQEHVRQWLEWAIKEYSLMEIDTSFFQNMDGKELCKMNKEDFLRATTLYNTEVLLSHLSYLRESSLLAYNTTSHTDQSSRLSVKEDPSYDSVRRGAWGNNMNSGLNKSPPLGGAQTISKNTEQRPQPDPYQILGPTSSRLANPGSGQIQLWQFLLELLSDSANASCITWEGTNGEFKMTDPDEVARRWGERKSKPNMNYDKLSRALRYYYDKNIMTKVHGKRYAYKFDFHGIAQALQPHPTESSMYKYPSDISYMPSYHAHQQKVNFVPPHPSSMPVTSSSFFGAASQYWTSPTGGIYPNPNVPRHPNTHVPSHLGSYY
How it was run: (§1)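 Pools were built from human transcription factors expressed in yeast as GST fusions, captured on glutathione beads and DNA-barcoded, along with a tag-only sample. Incubation with 200 nmole of a 16-mer random double-stranded DNA library lasted 30 min at room temperature in Tris/NaCl/DTT/glycerol buffer, and was followed by washing, 0.1% formaldehyde crosslinking, proximity ligation, PCR amplification and Illumina NextSeq500 sequencing. Binding signal is the quotient of each hexamer's read frequency for a factor and its frequency for the tag-only sample.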

ELK1 = molecular target: T2, ELK1 (Homo sapiens, UniProt P19419 1-428); conditions: protein: recombinant; tags: N-terminal GST; dsDNA, one strand shown
T2 sequence: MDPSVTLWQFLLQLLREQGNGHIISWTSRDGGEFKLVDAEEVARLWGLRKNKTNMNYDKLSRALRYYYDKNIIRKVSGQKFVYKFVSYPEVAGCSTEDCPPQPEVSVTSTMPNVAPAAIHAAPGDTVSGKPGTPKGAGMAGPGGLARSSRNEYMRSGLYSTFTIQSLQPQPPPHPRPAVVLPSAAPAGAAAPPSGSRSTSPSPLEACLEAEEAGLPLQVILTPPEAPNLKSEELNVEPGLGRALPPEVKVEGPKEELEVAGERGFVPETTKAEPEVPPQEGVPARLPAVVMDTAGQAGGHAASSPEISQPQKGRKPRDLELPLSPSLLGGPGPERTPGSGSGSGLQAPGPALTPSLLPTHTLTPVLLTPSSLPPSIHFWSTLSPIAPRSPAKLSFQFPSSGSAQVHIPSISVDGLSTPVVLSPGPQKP
How it was run: as §1

GABPA = molecular target: T3, GABPA (Homo sapiens, UniProt Q06546 1-454); conditions: protein: recombinant; tags: N-terminal GST; dsDNA, one strand shown
T3 sequence: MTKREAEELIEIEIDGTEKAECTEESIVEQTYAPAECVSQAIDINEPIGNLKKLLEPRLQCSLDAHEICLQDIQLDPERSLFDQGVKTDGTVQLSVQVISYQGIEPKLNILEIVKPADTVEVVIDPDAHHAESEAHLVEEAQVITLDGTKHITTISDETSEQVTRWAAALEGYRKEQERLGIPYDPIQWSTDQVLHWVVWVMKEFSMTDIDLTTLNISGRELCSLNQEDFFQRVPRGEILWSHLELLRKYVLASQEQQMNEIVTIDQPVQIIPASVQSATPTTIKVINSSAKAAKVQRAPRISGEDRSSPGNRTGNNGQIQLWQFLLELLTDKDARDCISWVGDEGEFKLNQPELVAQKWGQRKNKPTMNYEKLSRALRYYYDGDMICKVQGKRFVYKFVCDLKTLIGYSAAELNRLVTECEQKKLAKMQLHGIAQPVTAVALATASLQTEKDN
How it was run: as §1

ERG = molecular target: T4, ERG (Homo sapiens, UniProt P11308 1-479); conditions: protein: recombinant; tags: N-terminal GST; dsDNA, one strand shown
T4 sequence: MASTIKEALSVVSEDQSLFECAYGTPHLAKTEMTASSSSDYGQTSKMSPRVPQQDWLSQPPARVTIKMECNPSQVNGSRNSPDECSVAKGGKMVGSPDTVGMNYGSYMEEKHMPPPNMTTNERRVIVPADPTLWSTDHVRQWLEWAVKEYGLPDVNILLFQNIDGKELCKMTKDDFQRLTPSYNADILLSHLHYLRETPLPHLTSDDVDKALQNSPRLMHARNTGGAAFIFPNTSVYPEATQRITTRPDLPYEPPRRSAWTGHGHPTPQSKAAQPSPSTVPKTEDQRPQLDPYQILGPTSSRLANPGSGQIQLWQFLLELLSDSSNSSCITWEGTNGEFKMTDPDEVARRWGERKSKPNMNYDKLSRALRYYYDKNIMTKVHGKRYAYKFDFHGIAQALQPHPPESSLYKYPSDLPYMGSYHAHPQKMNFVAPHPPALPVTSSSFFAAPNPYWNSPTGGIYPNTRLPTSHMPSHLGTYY
How it was run: as §1

ELF1 = ELF1 (Homo sapiens, UniProt P32519 1-619); conditions: protein: recombinant; tags: N-terminal GST; dsDNA, one strand shown
Sequence of ELF1 (P32519 whole entry): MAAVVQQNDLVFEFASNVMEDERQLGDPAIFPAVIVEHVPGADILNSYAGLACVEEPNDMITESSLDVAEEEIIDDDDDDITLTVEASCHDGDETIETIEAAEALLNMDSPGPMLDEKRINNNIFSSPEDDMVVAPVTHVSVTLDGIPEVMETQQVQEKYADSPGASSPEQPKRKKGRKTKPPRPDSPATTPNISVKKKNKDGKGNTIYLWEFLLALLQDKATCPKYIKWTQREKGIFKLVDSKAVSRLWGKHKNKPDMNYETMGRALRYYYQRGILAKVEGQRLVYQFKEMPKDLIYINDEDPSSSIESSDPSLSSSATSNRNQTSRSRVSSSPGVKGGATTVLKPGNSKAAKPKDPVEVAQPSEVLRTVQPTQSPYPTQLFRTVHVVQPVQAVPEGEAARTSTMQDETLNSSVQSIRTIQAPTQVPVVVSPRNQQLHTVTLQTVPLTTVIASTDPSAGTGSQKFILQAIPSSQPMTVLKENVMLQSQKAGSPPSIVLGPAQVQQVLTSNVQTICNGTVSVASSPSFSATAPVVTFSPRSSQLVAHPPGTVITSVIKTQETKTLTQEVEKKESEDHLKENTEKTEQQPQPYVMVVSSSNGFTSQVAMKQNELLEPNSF
How it was run: as §1

EHF = molecular target: T5, EHF (Homo sapiens, UniProt Q9NZC4 1-300); conditions: protein: recombinant; tags: N-terminal GST; dsDNA, one strand shown
T5 sequence: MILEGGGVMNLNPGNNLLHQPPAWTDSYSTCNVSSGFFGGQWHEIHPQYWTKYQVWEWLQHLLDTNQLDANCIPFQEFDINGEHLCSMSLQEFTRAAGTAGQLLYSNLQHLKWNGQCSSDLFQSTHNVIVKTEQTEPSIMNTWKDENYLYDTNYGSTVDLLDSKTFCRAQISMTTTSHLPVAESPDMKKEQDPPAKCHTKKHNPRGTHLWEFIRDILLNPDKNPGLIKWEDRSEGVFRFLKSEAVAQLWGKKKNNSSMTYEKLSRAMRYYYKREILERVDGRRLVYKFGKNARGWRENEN
How it was run: as §1

SPI1 = SPI1 (Homo sapiens, UniProt P17947 1-270); conditions: protein: recombinant; tags: N-terminal GST; dsDNA, one strand shown
How it was run: as §1

SPIB = SPIB (Homo sapiens, UniProt Q01892 1-262); conditions: protein: recombinant; tags: N-terminal GST; dsDNA, one strand shown
Sequence of SPIB (Q01892 whole entry): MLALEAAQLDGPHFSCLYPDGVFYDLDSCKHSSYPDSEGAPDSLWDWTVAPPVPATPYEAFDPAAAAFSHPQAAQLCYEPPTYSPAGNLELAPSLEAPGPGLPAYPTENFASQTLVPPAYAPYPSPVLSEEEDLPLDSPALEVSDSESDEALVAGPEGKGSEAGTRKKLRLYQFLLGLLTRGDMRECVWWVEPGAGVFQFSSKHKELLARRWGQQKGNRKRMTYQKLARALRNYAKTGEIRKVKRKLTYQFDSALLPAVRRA
How it was run: as §1

ELK3 = molecular target: T6, ELK3 (Homo sapiens, UniProt P41970 1-407); conditions: protein: recombinant; tags: N-terminal GST; dsDNA, one strand shown
T6 sequence: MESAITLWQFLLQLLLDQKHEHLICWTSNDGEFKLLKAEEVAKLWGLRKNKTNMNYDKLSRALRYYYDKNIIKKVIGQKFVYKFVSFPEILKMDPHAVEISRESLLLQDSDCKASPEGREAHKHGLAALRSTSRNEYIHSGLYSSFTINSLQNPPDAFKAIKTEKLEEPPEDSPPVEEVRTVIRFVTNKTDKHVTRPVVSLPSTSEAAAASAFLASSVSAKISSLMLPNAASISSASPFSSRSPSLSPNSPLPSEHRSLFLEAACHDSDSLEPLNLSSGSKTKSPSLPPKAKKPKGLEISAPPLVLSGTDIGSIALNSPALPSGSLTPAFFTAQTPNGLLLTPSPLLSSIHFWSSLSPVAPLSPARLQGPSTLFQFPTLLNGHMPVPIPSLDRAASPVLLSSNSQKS
How it was run: as §1

FEV = molecular target: T7, FEV (Homo sapiens, UniProt Q99581 1-238); conditions: protein: recombinant; tags: N-terminal GST; dsDNA, one strand shown
T7 sequence: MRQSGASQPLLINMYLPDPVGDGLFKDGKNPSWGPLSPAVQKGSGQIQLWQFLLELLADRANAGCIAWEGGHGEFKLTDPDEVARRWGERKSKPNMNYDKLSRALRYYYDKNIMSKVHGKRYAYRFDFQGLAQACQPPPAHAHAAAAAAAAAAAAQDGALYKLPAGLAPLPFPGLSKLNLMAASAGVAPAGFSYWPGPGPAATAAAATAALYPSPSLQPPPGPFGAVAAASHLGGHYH
How it was run: as §1

ETV5 = ETV5 (Homo sapiens, UniProt P41161 1-510); conditions: protein: recombinant; tags: N-terminal GST; dsDNA, one strand shown
Sequence of ETV5 (P41161 whole entry): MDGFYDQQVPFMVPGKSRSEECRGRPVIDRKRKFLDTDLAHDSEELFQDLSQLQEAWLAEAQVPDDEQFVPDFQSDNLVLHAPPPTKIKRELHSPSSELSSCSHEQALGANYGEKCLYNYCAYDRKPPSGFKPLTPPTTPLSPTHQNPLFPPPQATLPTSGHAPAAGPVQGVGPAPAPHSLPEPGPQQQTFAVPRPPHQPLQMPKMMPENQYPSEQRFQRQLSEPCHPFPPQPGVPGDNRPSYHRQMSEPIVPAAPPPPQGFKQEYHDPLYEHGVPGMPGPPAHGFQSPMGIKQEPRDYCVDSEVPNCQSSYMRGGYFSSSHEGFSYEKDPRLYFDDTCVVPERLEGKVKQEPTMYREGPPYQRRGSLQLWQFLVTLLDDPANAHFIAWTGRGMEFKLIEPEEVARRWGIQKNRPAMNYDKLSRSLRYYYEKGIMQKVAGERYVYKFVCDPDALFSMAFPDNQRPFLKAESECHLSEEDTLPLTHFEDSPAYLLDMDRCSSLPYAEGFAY
How it was run: as §1

HSF1 = HSF1 (Homo sapiens, UniProt Q00613 1-529); conditions: protein: recombinant; tags: N-terminal GST; chain copies: 3; dsDNA, one strand shown
Sequence of HSF1 (Q00613 whole entry): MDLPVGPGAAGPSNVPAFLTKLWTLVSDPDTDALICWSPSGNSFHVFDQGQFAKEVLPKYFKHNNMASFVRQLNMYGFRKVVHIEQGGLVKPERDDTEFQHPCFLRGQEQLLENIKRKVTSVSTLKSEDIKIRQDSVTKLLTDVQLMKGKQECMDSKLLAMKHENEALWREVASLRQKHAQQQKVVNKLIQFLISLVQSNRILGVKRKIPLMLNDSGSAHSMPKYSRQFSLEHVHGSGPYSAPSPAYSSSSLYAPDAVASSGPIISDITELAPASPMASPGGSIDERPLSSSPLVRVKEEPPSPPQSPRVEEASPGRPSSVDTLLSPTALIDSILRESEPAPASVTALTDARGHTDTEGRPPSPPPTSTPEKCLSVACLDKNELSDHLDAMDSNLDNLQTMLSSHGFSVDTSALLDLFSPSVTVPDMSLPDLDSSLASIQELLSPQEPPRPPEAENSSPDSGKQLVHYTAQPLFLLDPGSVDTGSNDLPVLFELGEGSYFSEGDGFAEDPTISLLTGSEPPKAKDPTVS
How it was run: as §1

SPIC = molecular target: T8, SPIC (Homo sapiens, UniProt Q8N5J4 1-248); conditions: protein: recombinant; tags: N-terminal GST; dsDNA, one strand shown
T8 sequence: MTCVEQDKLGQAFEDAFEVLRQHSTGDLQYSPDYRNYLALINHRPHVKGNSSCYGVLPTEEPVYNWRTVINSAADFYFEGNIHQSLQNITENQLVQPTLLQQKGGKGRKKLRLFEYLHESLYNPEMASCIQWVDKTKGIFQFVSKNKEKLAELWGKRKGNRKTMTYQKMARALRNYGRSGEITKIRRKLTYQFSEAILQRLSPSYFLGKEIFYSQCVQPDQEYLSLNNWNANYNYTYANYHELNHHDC
How it was run: as §1

ELF4 = ELF4 (Homo sapiens, UniProt Q99607 1-663); conditions: protein: recombinant; tags: N-terminal GST; dsDNA, one strand shown
Sequence of ELF4 (Q99607 whole entry): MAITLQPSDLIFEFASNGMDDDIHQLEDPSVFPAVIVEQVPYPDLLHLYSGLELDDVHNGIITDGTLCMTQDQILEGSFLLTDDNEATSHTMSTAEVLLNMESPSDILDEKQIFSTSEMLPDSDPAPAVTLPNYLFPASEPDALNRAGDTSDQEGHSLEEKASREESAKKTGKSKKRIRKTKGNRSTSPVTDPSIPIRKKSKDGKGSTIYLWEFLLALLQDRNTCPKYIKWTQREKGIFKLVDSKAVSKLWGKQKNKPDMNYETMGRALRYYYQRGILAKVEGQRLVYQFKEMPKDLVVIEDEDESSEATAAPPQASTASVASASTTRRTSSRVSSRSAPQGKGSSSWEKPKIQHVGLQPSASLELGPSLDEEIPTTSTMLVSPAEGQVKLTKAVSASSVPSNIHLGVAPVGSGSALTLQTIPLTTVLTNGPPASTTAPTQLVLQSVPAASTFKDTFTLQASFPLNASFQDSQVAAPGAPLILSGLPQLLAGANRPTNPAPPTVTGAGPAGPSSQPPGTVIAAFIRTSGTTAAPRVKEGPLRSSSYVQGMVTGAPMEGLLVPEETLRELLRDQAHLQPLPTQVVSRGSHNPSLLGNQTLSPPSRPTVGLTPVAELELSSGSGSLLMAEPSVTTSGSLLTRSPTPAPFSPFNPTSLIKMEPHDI
How it was run: as §1

ELK4 = molecular target: T9, ELK4 (Homo sapiens, UniProt P28324-2 1-405); conditions: protein: recombinant; tags: N-terminal GST; dsDNA, one strand shown
T9 sequence: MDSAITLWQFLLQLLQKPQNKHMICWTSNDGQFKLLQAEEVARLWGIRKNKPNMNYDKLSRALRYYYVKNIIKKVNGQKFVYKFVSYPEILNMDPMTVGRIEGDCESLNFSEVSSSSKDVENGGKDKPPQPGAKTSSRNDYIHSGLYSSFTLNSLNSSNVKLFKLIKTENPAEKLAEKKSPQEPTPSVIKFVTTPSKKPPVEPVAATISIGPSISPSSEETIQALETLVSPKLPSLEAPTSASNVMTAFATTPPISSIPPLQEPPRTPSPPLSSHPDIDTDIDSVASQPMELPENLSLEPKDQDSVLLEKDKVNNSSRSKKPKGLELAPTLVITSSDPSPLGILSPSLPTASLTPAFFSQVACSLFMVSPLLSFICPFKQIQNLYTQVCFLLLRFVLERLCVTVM
How it was run: as §1

ETV2 = molecular target: T10, ETV2 (Homo sapiens, UniProt O00321 1-342); conditions: protein: recombinant; tags: N-terminal GST; dsDNA, one strand shown
T10 sequence: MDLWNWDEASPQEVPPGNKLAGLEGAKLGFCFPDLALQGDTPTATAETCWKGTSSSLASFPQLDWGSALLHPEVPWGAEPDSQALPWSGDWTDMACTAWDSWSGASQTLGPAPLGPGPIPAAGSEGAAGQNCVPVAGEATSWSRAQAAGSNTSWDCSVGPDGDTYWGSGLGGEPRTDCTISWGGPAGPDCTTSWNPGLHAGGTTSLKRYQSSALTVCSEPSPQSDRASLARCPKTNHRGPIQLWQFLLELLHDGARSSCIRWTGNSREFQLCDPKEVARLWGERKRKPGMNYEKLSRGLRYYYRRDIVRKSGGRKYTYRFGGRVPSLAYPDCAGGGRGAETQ
How it was run: as §1

ELF3 = molecular target: T11, ELF3 (Homo sapiens, UniProt P78545 1-371); conditions: protein: recombinant; tags: N-terminal GST; dsDNA, one strand shown
T11 sequence: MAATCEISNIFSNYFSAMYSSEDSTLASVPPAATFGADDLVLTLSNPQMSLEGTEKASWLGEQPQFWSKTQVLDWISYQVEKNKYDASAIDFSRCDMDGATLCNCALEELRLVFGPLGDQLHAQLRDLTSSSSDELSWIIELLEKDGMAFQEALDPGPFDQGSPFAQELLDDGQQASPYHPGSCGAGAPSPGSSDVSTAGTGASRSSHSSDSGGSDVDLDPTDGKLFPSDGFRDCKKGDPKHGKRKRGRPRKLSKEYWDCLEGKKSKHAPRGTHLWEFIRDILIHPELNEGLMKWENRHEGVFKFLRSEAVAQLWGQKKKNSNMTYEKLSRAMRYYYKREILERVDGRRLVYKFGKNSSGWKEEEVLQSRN
How it was run: as §1

CRX = CRX (Homo sapiens, UniProt O43186 1-299); conditions: protein: recombinant; tags: N-terminal GST; dsDNA, one strand shown
Sequence of CRX (O43186 whole entry): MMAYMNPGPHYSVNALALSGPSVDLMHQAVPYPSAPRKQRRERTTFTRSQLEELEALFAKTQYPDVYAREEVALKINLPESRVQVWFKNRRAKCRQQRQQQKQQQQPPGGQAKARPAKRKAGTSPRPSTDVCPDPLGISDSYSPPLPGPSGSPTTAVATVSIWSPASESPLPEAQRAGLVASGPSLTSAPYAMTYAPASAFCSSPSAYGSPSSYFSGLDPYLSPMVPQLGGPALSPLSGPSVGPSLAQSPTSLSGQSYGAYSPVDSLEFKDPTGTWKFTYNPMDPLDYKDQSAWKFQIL
How it was run: as §1

ETV1 = ETV1 (Homo sapiens, UniProt P50549 1-477); conditions: protein: recombinant; tags: N-terminal GST; dsDNA, one strand shown
Sequence of ETV1 (P50549 whole entry): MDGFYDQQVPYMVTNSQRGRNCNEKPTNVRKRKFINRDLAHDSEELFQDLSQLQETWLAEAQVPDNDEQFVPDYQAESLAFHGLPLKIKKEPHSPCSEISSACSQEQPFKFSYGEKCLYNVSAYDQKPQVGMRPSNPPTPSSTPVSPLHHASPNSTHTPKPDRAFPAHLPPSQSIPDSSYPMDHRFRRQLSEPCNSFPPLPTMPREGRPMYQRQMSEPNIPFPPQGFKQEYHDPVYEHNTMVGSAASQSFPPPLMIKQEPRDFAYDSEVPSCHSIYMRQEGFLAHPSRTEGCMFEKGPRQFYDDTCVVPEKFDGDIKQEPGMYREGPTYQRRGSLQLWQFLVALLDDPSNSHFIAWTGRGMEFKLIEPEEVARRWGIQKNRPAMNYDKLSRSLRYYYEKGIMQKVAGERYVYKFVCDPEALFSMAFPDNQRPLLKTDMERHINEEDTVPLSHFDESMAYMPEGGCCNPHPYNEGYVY
How it was run: as §1

AACTTC
binding signal (FLI1): 2.4 fold enrichment (6-mer frequency, TF over GST control) | binding signal (ELK1): 2.53 fold enrichment (6-mer frequency, TF over GST control) | binding signal (GABPA): 2.41 fold enrichment (6-mer frequency, TF over GST control) | binding signal (ERG): 2.73 fold enrichment (6-mer frequency, TF over GST control) | binding signal (ELF1): 2.47 fold enrichment (6-mer frequency, TF over GST control) | binding signal (EHF): 2.5 fold enrichment (6-mer frequency, TF over GST control) | binding signal (SPI1): 3.04 fold enrichment (6-mer frequency, TF over GST control) | binding signal (SPIB): 2.77 fold enrichment (6-mer frequency, TF over GST control) | binding signal (ELK3): 2.72 fold enrichment (6-mer frequency, TF over GST control) | binding signal (FEV): 3.12 fold enrichment (6-mer frequency, TF over GST control) | binding signal (ETV5): 2.71 fold enrichment (6-mer frequency, TF over GST control) | binding signal (HSF1): 2.02 fold enrichment (6-mer frequency, TF over GST control) | binding signal (SPIC): 2.83 fold enrichment (6-mer frequency, TF over GST control) | binding signal (ELF4): 2.44 fold enrichment (6-mer frequency, TF over GST control) | binding signal (ELK4): 2.34 fold enrichment (6-mer frequency, TF over GST control) | binding signal (ETV2): 2.52 fold enrichment (6-mer frequency, TF over GST control) | binding signal (ELF3): 2.39 fold enrichment (6-mer frequency, TF over GST control) | binding signal (CRX): 1.45 fold enrichment (6-mer frequency, TF over GST control) | binding signal (ETV1): 2.6 fold enrichment (6-mer frequency, TF over GST control)
